Bioassay records: PubChem BioAssay, several laboratories
Gli-Sufu antag: antagonists of Gli-Sufu signaling; inhibition, % at 5 µM; Sufu-KO-LIGHT fibroblasts, Gli luciferase reporter luminescence; 340,000 compounds, 0.74% hits;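 active = inhibition above about 55%, limit read from the data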;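 also: 0% = DMSO-treated cells and 100% = wells with medium but no cells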
697 NFkB inh: lowers PMA/ionomycin-induced NF-kB signal in 697 B cells; 697 B-cell NF-kB luciferase reporter, 16 h; inhibition, % at 4 µM; 330,000 compounds, 0.33% hits; AID 435022; in the data active = inhibition above about 35%
Beta cell apopt: beta cell apoptosis inhibition | INS-1E cytokine-induced death, ATP luminescence, 48 h; percent of positive-control rescue, neutral wells zero | protection from apoptosis, % (concentration not given with the values) | 300,000 compounds, 0.8% hits;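 active = Every replicate reaches about 75%, or at least half do and their mean reaches it too, limit read from the data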;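 also: 0% = cytokine-treated negative control wells and 100% = positive control rescue; higher means more ATP so stronger rescue from cytokine killing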
Jurkat NFkB inh: inhibitors of the PMA/ionomycin-induced NF-kB reporter in Jurkat cells. PMA/ionomycin-induced NF-kB luciferase reporter, luminescence. inhibition, % at 4 µM. AID 435003. 330,000 compounds, 0.53% hits; in the data active = inhibition above about 50%
Mdm2 MdmX PPI: human Mdm2/MdmX binding inhibition | SaOS-2 split-luciferase Mdm2/MdmX complementation, luminescence | inhibition, % at 8 µM | 330,000 compounds, 3% hits;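 active = inhibition of at least 50% at 8 µM in the primary screen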
Target sequence (O15151 whole entry, looked up): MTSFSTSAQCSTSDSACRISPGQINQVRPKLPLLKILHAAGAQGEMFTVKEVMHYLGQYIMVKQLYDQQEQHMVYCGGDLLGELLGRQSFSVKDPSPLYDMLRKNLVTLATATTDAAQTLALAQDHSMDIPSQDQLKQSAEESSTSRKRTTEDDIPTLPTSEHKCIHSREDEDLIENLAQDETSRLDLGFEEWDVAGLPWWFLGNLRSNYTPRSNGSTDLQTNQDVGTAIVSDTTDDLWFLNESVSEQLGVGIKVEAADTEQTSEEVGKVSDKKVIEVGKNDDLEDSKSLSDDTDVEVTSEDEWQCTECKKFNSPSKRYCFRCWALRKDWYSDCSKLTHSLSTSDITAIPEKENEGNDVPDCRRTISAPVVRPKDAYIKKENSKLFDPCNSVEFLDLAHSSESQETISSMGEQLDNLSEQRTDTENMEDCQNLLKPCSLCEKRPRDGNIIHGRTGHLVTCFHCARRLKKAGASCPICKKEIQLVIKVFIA
Target sequence (Q00987 whole entry, looked up): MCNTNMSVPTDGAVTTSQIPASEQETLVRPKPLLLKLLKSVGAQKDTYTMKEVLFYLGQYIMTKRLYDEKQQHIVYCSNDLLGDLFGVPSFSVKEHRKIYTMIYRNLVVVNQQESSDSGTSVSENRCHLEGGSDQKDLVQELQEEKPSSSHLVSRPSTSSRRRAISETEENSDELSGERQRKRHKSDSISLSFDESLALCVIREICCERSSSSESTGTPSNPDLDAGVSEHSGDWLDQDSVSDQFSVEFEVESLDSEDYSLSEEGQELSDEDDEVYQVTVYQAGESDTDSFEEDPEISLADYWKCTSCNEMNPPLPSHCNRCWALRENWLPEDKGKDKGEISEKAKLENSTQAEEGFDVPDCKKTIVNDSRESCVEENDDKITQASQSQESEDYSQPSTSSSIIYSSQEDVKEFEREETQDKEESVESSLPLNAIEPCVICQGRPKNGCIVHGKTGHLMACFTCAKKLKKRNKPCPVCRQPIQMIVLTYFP
Mdm2 MdmX conf: confirmation of human Mdm2/MdmX interaction inhibitors; shares compounds with Mdm2 MdmX PPI; Mdm2-MdmX binding, luminescent assay; inhibition, % at 8 µM; 10,000 compounds, 55% hits; AID 489028; in the data active = inhibition above about 40%
FLuc counter: counter-screen for Mdm2/MdmX inhibitors: full-length luciferase. shares compounds with Mdm2 MdmX PPI. SaOS-2 full-length luciferase counterscreen, luminescence. AID 504607. 6,200 compounds, 77% hits. inhibition, % at 8 µM;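 active = mean inhibition at 8 µM reaching about 37%, which flags the compound as non-specific, limit read from the data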;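 also: p53-null SaOS-2 cells with luciferase driven by a doxycycline-inducible promoter; compound on cells about two nights before reading with doxycycline added after day one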
Active calls of the source: *; / = not tested or not shown. An excerpt weighted towards active compounds, which were near 4% of everything screened.

SMILES	Gli-Sufu antag	697 NFkB inh	Beta cell apopt	Jurkat NFkB inh	Mdm2 MdmX PPI	Mdm2 MdmX conf	others
Cc1nnc(NC(=O)CSc2nc(C(C)C)nc3ccccc23)s1	12.3	-33.4	1.2	14.0	75.6*	62.7*	FLuc counter=43.9*
CN(C/C=C/c1ccccc1[N+](=O)[O-])Cc1ccccc1	13.1	-20.1	-2.1	-8.1	1.2	/
COc1cc2c(cc1OC)-c1cc(N3CCCc4ccccc43)nc(=O)n1CC2	0.1	19.5	1.2	-1.8	18.0	/
Cc1cc(=O)[nH]c(N=N/C(=N/Nc2ccccc2C)c2ccccc2)n1	-34.6	-33.0	93.2*	23.2	68.7*	82.3*	FLuc counter=49.0*
CC(C)Oc1ccc(C(=O)Nc2nc3ccccc3[nH]2)cc1	-3.9	-158.0	46.5	-34.3	69.5*	66.8*	FLuc counter=46.3*
CC(C)(C)c1ccc(/C=C(\c2nc3ccccc3[nH]2)S(=O)(=O)c2ccccc2)cc1	-9.6	18.5	108.1*	9.5	92.5*	99.8*	FLuc counter=51.5*
CC1(C)Cc2c(c(N3CCOCC3)nc3sc4c(NCCN5CCOCC5)nnnc4c23)CS1	8.2	-6.2	5.7	10.8	21.1	/
COc1cccc(/C=C2\SC(=S)N(CCC(=O)N3CCCCC3CCO)C2=O)c1 (centres undefined)	18.4	-9.2	-33.4	-6.5	76.9*	45.4*	FLuc counter=39.8*
COc1ccc(OC)c(Nc2c3c(nc4ccccc24)CCC3)c1	/	-37.8	13.5	27.1	50.6*	62.0*	FLuc counter=78.6*
CCN(C(=O)CN1C(=O)S/C(=C\C=C\c2ccccc2)C1=O)C1CCS(=O)(=O)C1 (centres undefined)	-27.9	-63.7	16.6	-3.0	0.4	/
S=C(Nc1ccccc1)Nc1nc2ccccc2n1CCOc1ccccc1	-0.1	-3.1	20.1	-4.1	51.3*	24.1
Cc1ccc(C(C(=O)NCc2ccco2)N(C(=O)CNC(=O)c2cccs2)c2c(C)cccc2C)cc1 (centres undefined)	9.9	-2.5	35.7	-9.5	52.1*	53.1*	FLuc counter=64.6*
CCCCc1ccc(NC(=O)CN2C(=O)C3CCCCC3C2=O)cc1 (centres undefined)	-6.2	-18.7	-8.0	-24.1	-5.3	/
Cc1c(NC(=O)CSCc2ccc(Br)cc2)c(=O)n(-c2ccccc2)n1C	-13.8	-12.4	1.3	4.3	5.1	/
CCN1C(=O)c2cccc3c(NC(=O)c4ccc(S(=O)(=O)N(C)C)cc4)ccc1c23	19.1	13.1	-2.2	-12.6	58.5*	32.5	FLuc counter=63.5*
O=C(Nc1ccc(Cl)c(Cl)c1)Nc1ccc(Br)cc1F	-8.0	-2.6	/	-4.1	95.0*	92.8*	FLuc counter=35.2
CC(C)CC1(C(=O)NCCc2c[nH]c3ccccc23)C=CCN1C(=O)c1ccccc1 (centres undefined)	-6.1	-17.8	3.5	-15.3	-34.8	/
Cc1oc(-c2ccc(Cl)cc2)cc1C(=O)/C(C#N)=C/Nc1ccccc1	6.3	5.3	-2.8	7.5	61.9*	9.7
O=C(c1cccc(OCc2ccccc2)c1)N1CCOCC1	-7.0	11.4	-1.0	-8.7	18.8	/
CCCCCN1CSC(=S)N(Cc2ccccc2)C1	21.4	17.8	/	-5.6	14.3	/
Cc1ccc(NC(=O)C[n+]2ccn(C3=C([O-])c4ccccc4C3=O)c2)cc1	3.0	-2.9	-1.6	-9.1	-13.0	/
COc1cccc(/C=C2\SC(=S)N(CCCC(=O)N3CCCC3)C2=O)c1	10.8	4.1	-34.2	7.0	84.0*	45.6*	FLuc counter=35.0
O=C(/C=C/Nc1cccc(O)c1)c1ccccc1	-5.5	-72.4	-3.7	-108.6	-128.3	/
Cc1ccc(-c2csc(NC(=O)c3cccc(S(=O)(=O)N4CCN(C)CC4)c3)n2)cc1	0.4	-47.1	4.3	1.7	73.2*	65.3*	FLuc counter=38.6*
Nc1ncc([N+](=O)[O-])c(N2CCCCCC2)n1	-25.6	13.6	-25.7	19.4	75.0*	73.3*	FLuc counter=48.7*
SMILES	Gli-Sufu antag	697 NFkB inh	Beta cell apopt	Jurkat NFkB inh	Mdm2 MdmX PPI	Mdm2 MdmX conf	others
O=C(N/N=C/c1ccc(F)cc1)c1cc(-c2ccc3c(c2)OCO3)n[nH]1	-11.1	-11.1	16.0	-10.1	0.9	/
COc1ccc(/C=N/NC(=O)c2cc3cc(OC)c(OC)cc3[nH]2)cc1	6.5	26.6	24.7	15.9	-5.1	/
Cc1ccc2[nH]c3c(=O)n(CC(=O)NCCCN4CCN(c5ccc(F)cc5)CC4)ncc3c2c1	-8.7	-2.4	-0.6	2.8	69.0*	35.9
O=C1c2ccccc2NC(c2ccc(-c3ccc(C(F)(F)F)cc3)o2)N1O (centres undefined)	-4.3	-32.5	70.8	-7.6	67.3*	48.6*	FLuc counter=41.8*
CCN1C(=NCCOC)N[C@@H](c2cccc(C(F)(F)F)c2)C(C(=O)OC)=C1C	14.2	-16.1	1.8	-0.1	31.7	/
Cc1ccccc1OCC(=O)O/N=C(\N)Cc1cccs1	-16.8	-30.0	/	-16.4	-4.4	/
Cc1noc(C)c1COc1ccc(C(=O)N2CCC(C(N)=O)CC2)cc1	0.4	6.7	-0.1	0.0	23.4	/
Cc1cc2c(Nc3ccccc3)ncnc2s1	-3.3	2.2	1.5	8.6	33.6	/
CCC(=O)N1CCN(c2ccc(NC(=O)c3cc4ccccc4o3)cc2Cl)CC1	14.8	-10.3	32.0	23.8	82.3*	25.1
CN(C)C(CNC(=O)C1CCN(S(=O)(=O)c2cc(Cl)ccc2Cl)CC1)Cc1ccccc1 (centres undefined)	13.2	/	/	/	/	/
Cc1cccc(NS(=O)(=O)c2ccc(NC(=O)CN(c3cc([N+](=O)[O-])ccc3C)S(C)(=O)=O)cc2)c1	19.6	-27.3	110.9*	18.8	55.0*	49.1*	FLuc counter=51.7*
COc1ccccc1Nc1nc(N)nc(CCl)n1	4.9	8.4	-12.3	6.9	71.8*	68.5*	FLuc counter=54.4*
COc1ccc(-c2cc(-c3cccs3)c(C#N)c(SCC(=O)NCc3ccccc3OC)n2)cc1	4.7	-3.8	29.3	-4.1	84.1*	30.1
Cc1[nH]c2ccccc2c1/C=N/Nc1ccc([N+](=O)[O-])cc1S(=O)(=O)Nc1ccc(Cl)cc1	11.3	2.6	/	-4.8	15.1	/
Cc1nnc2c3ccccc3c(-c3ccc(O)cc3)nn12	8.1	23.2	-6.4	-4.8	66.5*	32.5	FLuc counter=61.8*
CCN(CC)CCN(C(=O)c1cc2ccccc2cc1OC)c1nc2ccc(OC)cc2s1	-13.4	4.9	6.3	5.5	51.3*	25.2
Cc1ccc(N=Nc2ccc(C)cc2NC(=O)Nc2ccccc2F)cc1	-14.9	-10.6	22.0	-9.8	29.5	/
C1CCc2c(c(N3CCOCC3)nc3sc4c(N5CCOCC5)nnnc4c23)C1	5.3	/	/	/	/	/
COc1cc(Nc2c3c(nc4ccccc24)CCC3)cc(OC)c1OC	46.1	-37.5	9.2	43.3	87.6*	74.3*	FLuc counter=63.5*
C#CCOCCOCCOCCNc1nc(N2CCN(C(=O)CCCCCCCCCCNC(=O)[C@@H](CCC(=O)O)n3cc(CCCCCN)nn3)CC2)nc(N2CCN(C(=O)CCCCCCCCCCNC(=O)[C@H]([C@@H](C)CC)n3cc(CCCCCN)nn3)CC2)n1	-11.0	-16.7	1.2	-15.5	-12.3	/
COc1ccc(C2=Nn3c(nnc3-c3ccccc3Cl)SC2)cc1OC1CCOC1 (centres undefined)	-10.0	-15.4	6.1	-3.4	62.5*	39.6	FLuc counter=62.8*
Cc1ccc(-n2c(O)c(/C=N/NC(=O)C3COc4ccccc4O3)c3ccccc3c2=O)cc1 (centres undefined)	0.3	-26.6	-6.4	-14.9	60.4*	-1.6
